Source: PubChem BioAssay AID1159580 (chemical genetic matrix, 2015)
The whole screen tested about 5,500 compounds, of which about 2,000 (36%) were called active. Inconclusive results (about 18%) are left out. Cut-off read from the data, not from the text of the source: active = normalized growth mostly below about 0.91 (no sharp cut-off); inconclusive = no clear call, values can overlap the other calls; inactive = mostly above about 0.92. This is one part of the list.

Test: chemical genetic growth profiling, strain panel (AID 1159580);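 note: tested at 20 µM; growth read once vehicle control cultures reached saturation at 30 °C; 1 = growth at the plate median or of vehicle wells; lower values mean less growth of the strain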
Settings: S. cerevisiae deletion strains, growth OD
[1] = locus YHR030C, strain SLT2, hits give low values
[2] = locus YJL187C, strain SWE1, hits give low values
[3] = locus YHR079C, strain IRE1, hits give low values
[4] = locus YJL095W, strain BCK1, hits give low values
[5] = locus YJR066W, strain TOR1, hits give low values
[6] = locus YLR113W, strain HOG1, hits give low values
[7] = locus YNL183C, strain NPR1, hits give low values
[8] = locus YOR231W, strain MKK1, hits give low values
[9] = locus YPL256C, strain CLN2, hits give low values

Measured: normalized growth

COC(=O)C1Cc2c([nH]c3ccccc23)C2(CCN(C)CC2)N1 (stereo unspecified)
inactive: locus YAL013W, strain DEP1, hits give low values 1.01 | locus YBR229C, strain ROT2, hits give low values 0.989 | locus YDL101C, strain DUN1, hits give low values 0.995 | locus YDL134C, strain PPH21, hits give low values 0.981 | locus YDR150W, strain NUM1, hits give low values 0.986 | locus YEL061C, strain CIN8, hits give low values 0.993 | locus YGR078C, strain PAC10, hits give low values 0.993 | [1] 0.985 | locus YHR087W, strain rtc3, hits give low values 0.998 | [2] 0.996 | locus YJR043C, strain POL32, hits give low values 1 | locus YJR075W, strain HOC1, hits give low values 0.998 | locus YLR039C, strain RIC1, hits give low values 0.975 | locus YLR058C, strain SHM2 (second series), hits give low values 1.01 | locus YLR085C, strain ARP6, hits give low values 1.01 | locus YLR262C, strain YPT6, hits give low values 0.981 | locus YML094W, strain GIM5, hits give low values 0.961 | locus YMR219W, strain ESC1, hits give low values 0.995 | locus YMR263W, strain SAP30, hits give low values 1.02 | locus YNL128W, strain TEP1, hits give low values 0.973 | locus YNL153C, strain GIM3, hits give low values 0.999 | locus YNL298W, strain CLA4 (second series), hits give low values 1.02 | locus YNL322C, strain KRE1, hits give low values 0.987 | locus YNR030W, strain Alg12, hits give low values 1.01 | locus YOL006C, strain TOP1, hits give low values 1 | locus YPL055C, strain LGE1, hits give low values 1.01 | locus YPL241C, strain CIN2, hits give low values 0.977 | locus YPR135W, strain CTF4, hits give low values 0.944

CCCNCCCCCC[N+](C)(C)C
inactive: [1] 1.02 | [3] 0.975 | [4] 0.979 | [5] 0.927 | [6] 1.02 | [7] 0.932 | [8] 0.984 | [9] 0.989

Cc1cc(-n2c(=O)[nH]c(=O)n(C)c2=O)ccc1Oc1ccc(SC(F)(F)F)cc1
inactive: locus YAL021C, strain ccr4, hits give low values 0.925 | locus YBR279W, strain paf1, hits give low values 0.935 | locus YCL069W, strain vba3, hits give low values 0.978 | locus YDR069C, strain doa4, hits give low values 0.941 | locus YEL037C, strain rad23, hits give low values 0.933 | locus YER015W, strain faa2, hits give low values 0.994 | locus YER016W, strain bim1, hits give low values 0.935 | locus YER155C, strain BEM2 (second series), hits give low values 0.968 | locus YGL167C, strain pmr1, hits give low values 1.02 | locus YHR013C, strain ard1, hits give low values 0.998 | locus YHR027C, strain rpn1, hits give low values 0.969 | locus YJL115W, strain asf1, hits give low values 0.926 | locus YJL129C, strain trk1, hits give low values 0.882 | locus YLR384C, strain iki3, hits give low values 1.03 | locus YMR129W, hits give low values 1.02 | locus YNL322C, strain KRE1 (second series), hits give low values 1.03 | locus YNR049C, strain mso1, hits give low values 0.98 | locus YOR080W, strain dia2, hits give low values 1.02 | locus YPL240C, strain hsp82, hits give low values 0.954
active: locus YAL026C, strain drs2, hits give low values 0.602 | locus YAL030W, strain snc1, hits give low values 0.565 | locus YBL061C, strain skt5, hits give low values 0.688 | locus YBR009C, strain hhf1, hits give low values 0.552 | locus YBR023C, strain chs3, hits give low values 0.742 | locus YBR171W, strain sec66, hits give low values 0.802 | locus YBR231C, strain swc5, hits give low values 0.868 | locus YCL011C, strain gbp2, hits give low values 0.548 | locus YCL016C, strain dcc1, hits give low values 0.905 | locus YCL061C, strain MRC1, hits give low values 0.792 | locus YCR088W, strain abp1, hits give low values 0.793 | locus YDL005C, strain med2, hits give low values 0.583 | locus YDL040C, strain nat1, hits give low values 0.863 | locus YDR001C, strain nth1, hits give low values 0.845 | locus YDR137W, strain rgp1, hits give low values 0.405 | locus YDR159W, strain sac3, hits give low values 0.532 | locus YDR195W, strain ref2 0.418 | locus YDR297W, strain sur2, hits give low values 0.695 | locus YDR334W, strain swr1, hits give low values 0.855 | locus YDR335W, strain msn5, hits give low values 0.661 | locus YDR392W, strain spt3, hits give low values 0.141 | locus YEL003W, strain gim4, hits give low values 0.704 | locus YEL061C, strain CIN8 (second series), hits give low values 0.647 | locus YER111C, strain swi4, hits give low values 0.75 | locus YFR010W, strain ubp6, hits give low values 0.76 | locus YGL173C, strain kem1, hits give low values 0.895 | locus YGL227W, strain vid30, hits give low values 0.867 | locus YGL240W, strain doc1, hits give low values 0.629 | locus YGL253W, strain hxk2, hits give low values 0.701 | [1] 0.811 | [3] 0.786 | locus YHR142W, strain chs7, hits give low values 0.318 | locus YJL092W, strain hpr5, hits give low values 0.844 | locus YJL095W, strain BCK1 (second series), hits give low values 0.754 | [4] 0.724 | locus YJL154C, strain vps35, hits give low values 0.644 | locus YJL164C, strain tpk1, hits give low values 0.346 | locus YJL166W, strain qcr8, hits give low values 0.383 | [2] 0.546 | [5] 0.75 | locus YKL160W, strain elf1, hits give low values 0.69 | locus YKR026C, strain gcn3, hits give low values 0.707 | locus YKR091W, strain srl3, hits give low values 0.908 | locus YLL001W, strain dnm1, hits give low values 0.844 | locus YLL026W, hits give low values 0.169 | locus YLL041C, strain sdh2, hits give low values 0.775 | locus YLR027C, strain aat2, hits give low values 0.589 | [6] 0.764 | locus YLR221C, strain rsa3, hits give low values 0.436 | locus YLR258W, strain gsy2, hits give low values 0.705 | locus YLR262C, strain YPT6 (second series), hits give low values 0.367 | locus YLR320W, strain mms22, hits give low values 0.823 | locus YLR342W, strain FKS1, hits give low values 0.864 | locus YLR357W, strain rsc2, hits give low values 0.581 | locus YLR370C, strain arc18, hits give low values 0.886 | locus YML120C, strain ndi1, hits give low values 0.844 | locus YMR058W, strain fet3, hits give low values 0.705 | locus YMR125W, strain sto1, hits give low values 0.709 | locus YMR205C, strain PFK2, hits give low values 0.705 | locus YMR231W, strain pep5, hits give low values 0.703 | locus YNL071W, strain lat1, hits give low values 0.422 | [7] 0.81 | locus YNL209W, strain ssb2, hits give low values 0.915 | locus YNL248C, strain rpa49, hits give low values 0.635 | locus YOR001W, strain rrp6, hits give low values 0.888 | locus YOR070C, strain gyp1, hits give low values 0.754 | locus YOR083W, strain WHI5, hits give low values 0.758 | locus YOR106W, strain vam3, hits give low values 0.424 | [8] 0.804 | locus YOR265W, strain rbl2, hits give low values 0.893 | locus YOR270C, strain vph1, hits give low values 0.344 | locus YOR290C, strain snf2, hits give low values 0.763 | locus YPL051W, strain arl3, hits give low values 0.636 | locus YPL078C, strain atp4, hits give low values 0.547 | locus YPL106C, strain sse1, hits give low values 0.469 | [9] 0.764
